The results in this text go back to the supplement of paper PMC9897528.
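Note: conidia screened in RPMI 1640 medium under 5% CO2, growth read by spectrophotometer, medium with 0.5% DMSO serving as the untreated reference.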

This test deals with Scedosporium aurantiacum CBS 136046. Briefly: growth inhibition relative to DMSO control (OD600); higher = more antifungal activity, active = 80 or more; extreme values may be limits of the assay. To be noted: 5 µM; 72 h; 37 °C.
Regarding `O=S(=O)(Nc1ccccc1)c1ccc(NC(=S)Nc2ccccc2)cc1`, the growth inhibition is 24.2% (inactive).
With `COc1ccc2cc3[n+](cc2c1OCCN(CCn1cncn1)Cc1ccc(F)cc1F)CCc1cc2c(cc1-3)OCO2` the figure was 2.66% (inactive).
For `O=[N+]([O-])c1cn2c(n1)OC[C@@H](OCc1ccc(OC(F)(F)F)cc1)C2` the value was 11.2% (inactive); for `Cc1nc(N(C)C(=O)Cc2ccc(-c3ccccn3)cc2)sc1S(N)(=O)=O`, 4.79% (inactive); for `COc1ccc(CNC(=O)C2CCN([C@H](C)c3cccc4ccccc34)CC2)cc1`, 9.67% (inactive).
`NC(=O)c1c(N)sc2c1CCCCC2`: the growth inhibition is 6.23% (inactive).
Take `CC#C[C@]1(O)CC[C@H]2[C@@H]3CCC4=CC(=O)CCC4=C3[C@@H](c3ccc(N(C)C)cc3)C[C@@]21C`: the growth inhibition was 11.4% (inactive).
Regarding `O=c1ccc2ncc(=O)n3c2n1CC3CN1CCC(NCc2cc3c(cn2)OCCC3)CC1` (stereo not drawn), the growth inhibition was 0% (inactive).
In the case of `C=CCN(C(=O)OCc1ccc([N+](=O)[O-])cc1)C1CCN(CC[C@](C)(CN(C)S(=O)(=O)c2ccccc2)c2ccccc2)CC1`, the growth inhibition is 34.9% (inactive).
For the compound `O=C(O)C(Cc1c[nH]c2ccccc12)N1C(=O)c2ccccc2C1=O` (stereo not drawn), the growth inhibition is 19.9% (inactive).
`O=C(NCc1ncc(C(F)(F)F)cc1Cl)c1c(Cl)cccc1Cl`: the growth inhibition is 0% (inactive).
With `O=C(NC(=O)N1CCCc2ccccc21)c1cccc(Cl)c1` the figure was 5.71% (inactive); with `CC[C@@H]1C(=O)OC[C@@H]1Cc1cncn1C`, 0% (inactive).
As for `O=c1cc(NCCCN[C@@H]2CCOc3c(Br)cc(Br)cc32)[nH]c2ccsc12`, the growth inhibition is 17.3% (inactive).
Consider `O=C(c1ccc(F)cc1)N1CCN2C(=O)c3ccccc3C12c1ccccc1` (stereo not drawn), for which the growth inhibition is 12.5% (inactive).
With `CCOC(=O)/C=C/[C@H](C[C@@H]1CCNC1=O)NC(=O)[C@@H](CC(=O)[C@@H](NC(=O)c1cc(C)on1)C(C)C)Cc1ccc(F)cc1` the figure was 1.27% (inactive); with `O=C(Nc1ccc(N2CCN(C(=O)c3ccccc3)CC2)cc1)c1ccc2c(c1)OCO2`, 16.5% (inactive).
For the compound `CCNC(=O)Nc1cc2c(-c3ccnc(C)c3)ccc(CNC(=O)OC)c2cn1`, the growth inhibition is 13.3% (inactive).
In the case of `O=C(O)c1ccc(-n2nc(-c3ccccc3O)nc2-c2ccccc2O)cc1`, the growth inhibition is 0.0499% (inactive).
With `Cc1ccc(Oc2ccccc2-c2csc(N=C3NCCCN3)n2)c(C)c1` the figure was 68% (inactive); with `C/C(=N\NC(=O)C1CC1c1ccccc1)c1ccc(NC(=O)c2ccco2)cc1` (stereo not drawn), 1.06% (inactive).
For `O=C(c1nc2c(C(F)(F)F)cc(C3CC3)cn2c1Cl)N1CCN([C@H]2CC[C@H](O)CC2)C(=O)C1`, the growth inhibition is 4.91% (inactive).
In the case of `COc1ccc2sc3c(c2c1)NC(C)CNC3=O` (stereo not drawn), the growth inhibition was 7.39% (inactive).
Turning to `Nc1nc(=O)[nH]cc1F`, the growth inhibition is 0.0511% (inactive).
For `Cc1ccc(C)c(OCCCCCCN2C[C@H](O)[C@@H](O)[C@H](O)[C@H]2CO)c1`, the growth inhibition is 15.9% (inactive).
With `Cc1cc(Nc2ccc(F)cc2)nc(SCc2nc3ccccc3[nH]2)n1` the figure was 0% (inactive); with `CCCC(=O)OCCc1ccccc1`, 0% (inactive).
For `CC(=O)N1CCN(c2ccc(OCC3COC(Cn4ccnc4)(c4ccc(Cl)cc4Cl)O3)cc2)CC1` (stereo not drawn) the value was 83.2% (active); for `CN(C)CCCOc1ccc(-c2ccc3ncc4c(c3c2)n(C2CCOCC2)c(=O)n4C)cn1`, 3.43% (inactive).
Take `CC[C@H](NC(=O)[C@H](C)NC)C(=O)N1C[C@@H](O)C[C@H]1Cc1c(-c2[nH]c3cc(F)ccc3c2C[C@@H]2C[C@H](O)CN2C(=O)[C@H](CC)NC(=O)[C@H](C)NC)[nH]c2cc(F)ccc12`: the growth inhibition is 6.5% (inactive).
Turning to `O=S(=O)(NCB(O)O)c1cc2c(Cl)ccc(Cl)c2s1`, the growth inhibition is 5.78% (inactive).
Consider `CC1(C)C[C@H]1C(=O)N/C(=C\CCCCSC[C@@H](N)C(=O)O)C(=O)O`, for which the growth inhibition was 4.68% (inactive).
In the case of `CO/N=C(\C(=O)N[C@@H]1C(=O)N2C(C(=O)OCOC(=O)C(C)(C)C)=C(/C=C\c3scnc3C)CS[C@H]12)c1csc(N)n1`, the growth inhibition was 0% (inactive).
As to `CN(C(=O)C1(c2ccc(Cl)cc2)CCC1)c1ccccc1`, the growth inhibition is 13.9% (inactive).
Regarding `CCc1cc(CCC(=O)Nc2ccccc2O)c(O)nc1C`, the growth inhibition was 5.23% (inactive).
In the case of `O=C(c1ccccc1)N1CCN(c2ccccc2NC(=O)C(Cl)(Cl)Cl)CC1`, the growth inhibition was 33.8% (inactive).
As to `CC(C)(C)OC(=O)NCc1ccc(C(=O)N[C@H]2CCOC2=O)cc1`, the growth inhibition is 15.3% (inactive).
As for `Nc1ccc2oc(=O)ccc2c1I`, the growth inhibition was 8.52% (inactive).
